Source: the supplement of paper PMC10849652
About 7,900 targets were measured; listed, in parts, are those with a hit and a random draw of the rest. About 0.6% of all pairs of compound and target were hits.

Compound: c1cn2cc(-c3ccc4cn[nH]c4c3)nc(Nc3ccc(N4CCOCC4)cc3)c2n1 [entospletinib]
Assay: log2 fold change, soluble protein after heating vs DMSO (PISA); higher = thermal stabilisation; K562 cells, 10 uM, 30 min; active = over 0.2 and 3.5 SD of the protein, either way, in both replicates (recomputed)
Summary of the method: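 K562 cells at 2×10^6 cells/mL were exposed to 10 μM compound for 30 min, then aliquots were heated for 3 min across 48°C-58°C, pooled, and extracted in PBS containing 0.5% NP-40 at 4°C. The supernatant after 21,000xg for 90 min was taken as soluble protein and measured by TMTpro 16plex LC-MS/MS with channel sums equalised. Thermal stability is reported relative to control samples, with values from duplicates. Fold changes are given on a log2 scale.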

Sequence of UniProt Q4G0J3 (Q4G0J3 whole entry, looked up): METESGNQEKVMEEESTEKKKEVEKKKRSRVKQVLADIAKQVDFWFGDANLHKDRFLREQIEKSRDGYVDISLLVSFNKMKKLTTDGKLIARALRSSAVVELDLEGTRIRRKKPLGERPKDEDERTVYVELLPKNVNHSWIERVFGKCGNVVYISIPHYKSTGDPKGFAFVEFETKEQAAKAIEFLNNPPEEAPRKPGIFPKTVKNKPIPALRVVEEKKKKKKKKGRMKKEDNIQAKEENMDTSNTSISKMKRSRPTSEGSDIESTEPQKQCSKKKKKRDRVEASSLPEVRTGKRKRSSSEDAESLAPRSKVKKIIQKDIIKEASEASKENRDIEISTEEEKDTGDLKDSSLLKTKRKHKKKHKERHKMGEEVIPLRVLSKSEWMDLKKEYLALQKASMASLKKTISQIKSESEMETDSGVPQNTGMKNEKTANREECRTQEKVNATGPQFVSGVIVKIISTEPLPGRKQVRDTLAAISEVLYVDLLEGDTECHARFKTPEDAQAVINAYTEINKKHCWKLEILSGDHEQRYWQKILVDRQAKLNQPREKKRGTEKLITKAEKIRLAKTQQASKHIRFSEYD
Sequence of UniProt Q9NQ29 (Q9NQ29 whole entry, looked up): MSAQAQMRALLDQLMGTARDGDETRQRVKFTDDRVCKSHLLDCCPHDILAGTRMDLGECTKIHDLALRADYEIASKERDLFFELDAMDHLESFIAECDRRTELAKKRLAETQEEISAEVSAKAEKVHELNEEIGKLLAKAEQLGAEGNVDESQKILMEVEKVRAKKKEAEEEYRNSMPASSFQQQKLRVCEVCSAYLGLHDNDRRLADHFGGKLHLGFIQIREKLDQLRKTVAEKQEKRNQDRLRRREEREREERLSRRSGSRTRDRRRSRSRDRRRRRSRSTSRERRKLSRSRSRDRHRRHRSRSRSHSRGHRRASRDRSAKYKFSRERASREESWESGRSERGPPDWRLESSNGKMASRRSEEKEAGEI
Sequence of UniProt Q6UB28 (Q6UB28 whole entry, looked up): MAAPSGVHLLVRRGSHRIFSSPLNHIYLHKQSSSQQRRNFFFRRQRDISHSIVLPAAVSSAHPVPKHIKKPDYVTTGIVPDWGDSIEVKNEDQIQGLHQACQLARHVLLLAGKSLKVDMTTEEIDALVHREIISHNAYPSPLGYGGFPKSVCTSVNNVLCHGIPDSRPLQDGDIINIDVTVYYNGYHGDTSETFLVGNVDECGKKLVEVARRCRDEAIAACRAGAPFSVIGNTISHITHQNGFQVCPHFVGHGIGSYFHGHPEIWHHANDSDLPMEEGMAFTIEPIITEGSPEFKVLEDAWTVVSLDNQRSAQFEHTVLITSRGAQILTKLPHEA
Sequence of UniProt Q9H9P8 (Q9H9P8 whole entry, looked up): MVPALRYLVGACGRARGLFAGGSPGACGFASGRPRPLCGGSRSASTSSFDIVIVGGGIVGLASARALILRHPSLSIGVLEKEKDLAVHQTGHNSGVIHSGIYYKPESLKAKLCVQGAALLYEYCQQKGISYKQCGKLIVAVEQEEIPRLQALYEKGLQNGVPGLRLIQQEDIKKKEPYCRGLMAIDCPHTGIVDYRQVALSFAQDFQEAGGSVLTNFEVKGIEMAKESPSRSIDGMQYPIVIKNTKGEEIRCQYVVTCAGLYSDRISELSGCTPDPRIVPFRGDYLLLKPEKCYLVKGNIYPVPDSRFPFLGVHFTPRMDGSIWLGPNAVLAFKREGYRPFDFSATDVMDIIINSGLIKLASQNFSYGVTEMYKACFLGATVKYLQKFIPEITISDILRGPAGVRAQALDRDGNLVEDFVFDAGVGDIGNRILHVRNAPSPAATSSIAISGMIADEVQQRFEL
Sequence of UniProt Q9Y2U8 (Q9Y2U8 whole entry, looked up): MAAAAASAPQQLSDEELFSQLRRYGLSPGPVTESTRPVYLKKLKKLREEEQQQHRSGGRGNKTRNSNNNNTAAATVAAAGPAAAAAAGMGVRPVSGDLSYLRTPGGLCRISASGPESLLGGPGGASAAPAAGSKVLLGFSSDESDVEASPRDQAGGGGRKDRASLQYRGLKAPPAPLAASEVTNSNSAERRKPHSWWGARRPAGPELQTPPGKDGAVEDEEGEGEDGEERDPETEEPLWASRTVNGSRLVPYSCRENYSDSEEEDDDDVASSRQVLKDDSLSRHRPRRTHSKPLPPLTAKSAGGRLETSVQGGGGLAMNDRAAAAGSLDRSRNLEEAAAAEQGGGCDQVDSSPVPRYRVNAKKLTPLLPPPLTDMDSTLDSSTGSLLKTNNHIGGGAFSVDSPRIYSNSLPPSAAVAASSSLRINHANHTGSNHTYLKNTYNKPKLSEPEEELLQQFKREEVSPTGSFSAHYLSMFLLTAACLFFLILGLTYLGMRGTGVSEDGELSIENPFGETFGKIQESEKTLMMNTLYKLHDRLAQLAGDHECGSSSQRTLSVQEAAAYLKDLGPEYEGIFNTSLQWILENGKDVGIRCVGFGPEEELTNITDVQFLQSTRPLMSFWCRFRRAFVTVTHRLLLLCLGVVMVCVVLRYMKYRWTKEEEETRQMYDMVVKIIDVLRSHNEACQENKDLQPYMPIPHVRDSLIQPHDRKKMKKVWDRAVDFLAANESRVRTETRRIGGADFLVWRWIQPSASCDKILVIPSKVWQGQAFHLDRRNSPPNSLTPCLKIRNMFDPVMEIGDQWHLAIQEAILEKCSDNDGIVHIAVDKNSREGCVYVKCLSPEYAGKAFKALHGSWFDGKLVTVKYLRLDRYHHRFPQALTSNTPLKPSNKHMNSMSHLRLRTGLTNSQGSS
Sequence of UniProt P23368 (P23368 whole entry, looked up): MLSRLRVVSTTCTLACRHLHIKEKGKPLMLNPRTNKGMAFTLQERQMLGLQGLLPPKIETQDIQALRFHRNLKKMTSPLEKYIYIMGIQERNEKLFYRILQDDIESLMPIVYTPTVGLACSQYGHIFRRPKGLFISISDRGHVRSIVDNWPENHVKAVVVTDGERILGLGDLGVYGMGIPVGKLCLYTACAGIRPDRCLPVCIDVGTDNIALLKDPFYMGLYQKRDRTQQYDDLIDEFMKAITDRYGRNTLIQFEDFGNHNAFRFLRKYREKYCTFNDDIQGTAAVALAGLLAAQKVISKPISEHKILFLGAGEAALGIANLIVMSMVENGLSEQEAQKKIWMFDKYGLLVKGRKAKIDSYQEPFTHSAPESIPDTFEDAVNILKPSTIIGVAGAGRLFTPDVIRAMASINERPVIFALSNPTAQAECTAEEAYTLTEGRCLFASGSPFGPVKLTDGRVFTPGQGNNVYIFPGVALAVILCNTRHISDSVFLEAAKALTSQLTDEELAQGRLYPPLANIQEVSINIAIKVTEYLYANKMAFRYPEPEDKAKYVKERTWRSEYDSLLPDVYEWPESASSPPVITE
Sequence of UniProt O95568 (O95568 whole entry, looked up): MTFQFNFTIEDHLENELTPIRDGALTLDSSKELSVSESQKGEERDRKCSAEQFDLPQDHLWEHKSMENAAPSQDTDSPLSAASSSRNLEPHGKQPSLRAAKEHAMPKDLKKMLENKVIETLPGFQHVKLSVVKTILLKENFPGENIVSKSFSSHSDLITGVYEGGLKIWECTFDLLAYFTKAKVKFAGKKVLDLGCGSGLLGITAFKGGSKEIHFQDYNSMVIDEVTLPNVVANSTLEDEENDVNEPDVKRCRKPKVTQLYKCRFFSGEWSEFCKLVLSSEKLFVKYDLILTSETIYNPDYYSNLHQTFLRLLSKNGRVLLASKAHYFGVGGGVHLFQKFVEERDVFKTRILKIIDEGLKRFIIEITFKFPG
Sequence of UniProt Q9NVC6 (Q9NVC6 whole entry, looked up): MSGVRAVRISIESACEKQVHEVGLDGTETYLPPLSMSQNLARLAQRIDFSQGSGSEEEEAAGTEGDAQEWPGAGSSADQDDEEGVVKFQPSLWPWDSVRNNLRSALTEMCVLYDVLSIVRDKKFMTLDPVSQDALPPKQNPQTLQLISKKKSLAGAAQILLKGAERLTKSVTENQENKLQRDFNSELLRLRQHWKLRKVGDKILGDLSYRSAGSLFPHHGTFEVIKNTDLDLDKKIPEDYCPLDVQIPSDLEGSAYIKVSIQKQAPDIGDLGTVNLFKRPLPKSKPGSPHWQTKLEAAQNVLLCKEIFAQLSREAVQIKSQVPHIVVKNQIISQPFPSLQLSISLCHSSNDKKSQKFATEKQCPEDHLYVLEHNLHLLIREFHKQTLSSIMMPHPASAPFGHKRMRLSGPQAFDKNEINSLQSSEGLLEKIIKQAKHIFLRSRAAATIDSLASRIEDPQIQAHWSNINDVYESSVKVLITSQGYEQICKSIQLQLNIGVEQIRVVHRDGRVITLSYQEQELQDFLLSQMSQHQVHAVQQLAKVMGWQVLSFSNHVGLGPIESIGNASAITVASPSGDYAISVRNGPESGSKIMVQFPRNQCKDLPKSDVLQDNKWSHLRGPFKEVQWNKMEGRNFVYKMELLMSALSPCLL
Sequence of UniProt P51884 (P51884 whole entry, looked up): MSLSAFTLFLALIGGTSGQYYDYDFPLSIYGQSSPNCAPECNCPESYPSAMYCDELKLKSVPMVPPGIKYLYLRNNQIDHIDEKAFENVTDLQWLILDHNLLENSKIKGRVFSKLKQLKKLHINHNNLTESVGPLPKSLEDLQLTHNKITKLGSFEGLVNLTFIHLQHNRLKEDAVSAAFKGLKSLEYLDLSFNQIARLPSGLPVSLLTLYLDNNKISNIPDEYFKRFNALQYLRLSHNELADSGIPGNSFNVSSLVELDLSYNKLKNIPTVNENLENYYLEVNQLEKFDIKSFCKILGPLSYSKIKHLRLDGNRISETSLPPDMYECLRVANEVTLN
Sequence of UniProt O95372 (O95372 whole entry, looked up): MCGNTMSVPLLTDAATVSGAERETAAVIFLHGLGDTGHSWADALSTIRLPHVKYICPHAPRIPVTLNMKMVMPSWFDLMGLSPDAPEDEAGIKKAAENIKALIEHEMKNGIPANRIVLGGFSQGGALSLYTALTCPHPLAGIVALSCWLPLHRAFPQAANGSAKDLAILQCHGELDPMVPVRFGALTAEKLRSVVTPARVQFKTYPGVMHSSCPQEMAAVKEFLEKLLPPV

log2 fold change, inactive:
LRPPRC (UniProt P42704) 0.245
LBR (UniProt Q14739) -0.174
MED17 (UniProt Q9NVC6) -0.068
KTN1 (UniProt Q86UP2) -0.043
KDM3B (UniProt Q7LBC6) -0.027
LUC7L (UniProt Q9NQ29) 0.083
METTL18 (UniProt O95568) 0.072
KLHDC4 (UniProt Q8TBB5) 0.065
METAP1D (UniProt Q6UB28) 0.026
MAP2K2 (UniProt P36507) 0.021
LARP7 isoform 3 (UniProt Q4G0J3) 0.006
LTO1 (UniProt Q8WV07) -0.047
LUM (UniProt P51884) 0.331
MAP2K1 (UniProt Q02750) -0.026
ME2 (UniProt P23368) 0.008
LEMD3 (UniProt Q9Y2U8) -0.031
L2HGDH (UniProt Q9H9P8) 0.039
IL10RB (UniProt Q08334) 0.027
MAP4K2 (UniProt Q12851) 0.128
KRAS isoform 2 (UniProt P01116) -0.053
KPNB1 (UniProt Q14974) 0.078
ITPRIP (UniProt Q8IWB1) -0.005
LYPLA2 (UniProt O95372) 0.053
